Reference: PubChem BioAssay (NCI)
This is part of a sample that, as a whole, favours compounds with a hit. Of some 83,000 tested, about 20% had one in any assay.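 Values shown are percent growth following 48 h exposure of cells in 96-well plates to a single concentration of compound; below 10 was considered active.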 Unmarked numbers belong to inactive results. The source made the active and inactive calls.

Columns and labels:
Assay in all cases: NCI-60 one-dose screen, 48 h (100 = growth as untreated, 0 = no growth, -100 = all killed)
Settings in all cases: 10 µM unless noted
SR leukemia = test system: SR leukemia
RPMI-8226 leukemia = test system: RPMI-8226 leukemia
OVCAR-8 ovarian = test system: OVCAR-8 ovarian
OVCAR-5 ovarian = test system: OVCAR-5 ovarian
OVCAR-4 ovarian = test system: OVCAR-4 ovarian
SK-OV-3 ovarian = test system: SK-OV-3 ovarian
IGROV1 ovarian = test system: IGROV1 ovarian
OVCAR-3 ovarian = test system: OVCAR-3 ovarian
HS 578T breast = test system: HS 578T breast
NCI/ADR-RES ovarian = test system: NCI/ADR-RES ovarian
T-47D breast = test system: T-47D breast
BT-549 breast = test system: BT-549 breast
MDA-MB-435 melanoma = test system: MDA-MB-435 melanoma
SW-620 colon = test system: SW-620 colon
MCF7 breast = test system: MCF7 breast
HCT-116 colon = test system: HCT-116 colon
HCC-2998 colon = test system: HCC-2998 colon
KM12 colon = test system: KM12 colon

Row | SMILES | growth (SR leukemia) | growth (RPMI-8226 leukemia) | growth (OVCAR-8 ovarian) | growth (OVCAR-5 ovarian) | growth (OVCAR-4 ovarian) | growth (SK-OV-3 ovarian) | growth (IGROV1 ovarian) | growth (OVCAR-3 ovarian) | growth (HS 578T breast) | growth (NCI/ADR-RES ovarian) | growth (T-47D breast) | growth (BT-549 breast) | growth (MDA-MB-435 melanoma) | growth (SW-620 colon) | growth (MCF7 breast) | growth (HCT-116 colon) | growth (HCC-2998 colon) | growth (KM12 colon)
1 | Cn1nc(-c2ccc(Cl)cc2)nc2c(=O)n(C)c(=O)nc1-2 | -40.5% (active) | -22.7% (active) | -58.8% (active) | -89.1% (active) | -99.7% (active) | 32.6% | 7.78% (active) | -40.2% (active) | -4.75% (active) | -21.5% (active) | -43.2% (active) | -46.5% (active) | -45.8% (active) | -33.2% (active) | -62.5% (active) | -37.7% (active) | -70.2% (active) | -15.3% (active)
2 | CC(C)CCc1nc2ccc(NCc3ccc(OCCN4CCC(C)CC4)cc3)cc2[nH]1 | 14.2% | 68.6% | 96.6% | 95% | 80.6% | 102% | 79.3% | 71.9% | 84.3% | 97% | 97% | 77.1% | 89.2% | 89.3% | 62.3% | 65.1% | 42.7% | 87.6%
3 | CS(=O)(=O)c1ccc(/C(=N/NC(N)=S)c2ccc(F)cc2)cc1 | 103% | 99.5% | 103% | 104% | 104% | 112% | 101% | 108% | 102% | 102% | 88.2% | 102% | 102% | 101% | 89.9% | 95.7% | 104% | 101%
4 | Cc1ccc(C(=O)Nc2ccc(CN3CCN(C)CC3)c(C(F)(F)F)c2)cc1C#Cc1cnc(N)c2ccccc12 | -8.12% (active) | -39.6% (active) | -42.1% (active) | 2.98% (active) | -52% (active) | -1.39% (active) | -37.6% (active) | -57.7% (active) | -28.1% (active) | -32.8% (active) | 30.5% | 51.3% | -97% (active) | -88.4% (active) | -81.5% (active) | -90.5% (active) | -83.5% (active) | -83.1% (active)
5 | C=C(C)[C@@H]1CC[C@]2(C(=O)NC(C)=O)CC[C@]3(C)[C@H](CC[C@@H]4[C@@]5(C)CCCNC(C)(C)[C@@H]5CC[C@]43C)[C@@H]12 | -24.5% (active) | -30.3% (active) | 17.5% | 67.9% | 33.9% | 68.6% | 20.4% | -34.3% (active) | 52.3% | 29.4% | 17.6% | 63.1% | -88.7% (active) | -50% (active) | -17.3% (active) | -69.7% (active) | -58.3% (active) | -2.16% (active)
6 | CC(=O)Oc1ccccc1C(=O)N(Cc1ccc2c(Cl)cc(Cl)c(O)c2n1)c1ccccc1 | 39.7% | 36.1% | 34.9% | 77.2% | 36.2% | 64.5% | 42.8% | 40.9% | 76.5% | 8.97% (active) | 40.7% | 77.3% | 54.3% | 29.1% | 34.7% | 30.9% | 60.1% | 39.6%
7 | COc1ccccc1NC(=O)n1c(=O)cc(C)c2ccc(O)cc21 | 118% | 109% | 106% | 112% | 110% | 100% | 113% | 113% | 110% | 107% | 99.8% | 107% | 105% | 109% | 101% | 107% | 95.9% | 101%
8 | CC/C(=C(/c1ccc(Cl)cc1)c1ccc(OCCN2CCCC2)cc1)c1ccccc1 | -10.5% (active) | 7.58% (active) | 69.7% | 82.4% | 72.2% | 104% | 76.6% | 70.2% | 71.3% | 80.1% | 47.6% | 77.8% | 60.2% | 11.8% | 23.1% | 29.7% | 97.6% | 37.1%
9 | COCCNC(=O)Cc1cc(-c2ccc(Cl)cc2)n(-c2ccccc2)c1C | 61.9% | 63% | 85.8% | 90% | 67.1% | 95% | 88.6% | 116% | 107% | 86.1% | 56.3% | 83.5% | 93.7% | 94.9% | 88.6% | 80.4% | 99.3% | 91.7%
10 | CC(C)(C)c1ccc(C(=O)Nc2sc3c(c2C#N)CCC(=O)C3)cc1 | 4.39% (active) | -8.65% (active) | 16.6% | 21% | -73.8% (active) | 57.4% | 25.8% | -29.6% (active) | 30.5% | 9.31% (active) | -31.8% (active) | -11.7% (active) | 6.81% (active) | -51% (active) | 8.36% (active) | 2.24% (active) | 48.1% | 12%
11 | COc1ccc(/C(C)=C(\c2ccc(Cl)cc2)c2ccc(OCCCN(C)C)cc2)cc1 | 0.701% (active) | 25.6% | 85% | 83.4% | 90.4% | 111% | 81.3% | 89% | 71.5% | 86.5% | 58.1% | 82.3% | 39% | 46.3% | 36.9% | 37.4% | 100% | 56.5%
12 | Cc1ccc(C2=Nc3c(N)nc(N)nc3NC(c3cccc(Nc4ccnc5cc(C(F)(F)F)ccc45)c3)C2)cc1 (stereo unspecified) | -8.2% (active) | -19.2% (active) | 36.2% | 105% | 58.2% | 31.4% | 36.1% | 12.6% | 26.3% | 30.1% | 46.9% | 94% | -40.1% (active) | 19.1% | 6.88% (active) | 1.85% (active) | 35% | 15%
13 | Cc1[nH]c(C(=O)Nc2ccccc2OC2CCNC2)c(Cl)c1Cl (stereo unspecified) | 0.45% (active) | 79% | 94% | 95.5% | 79.1% | 99.3% | 66.5% | 84.5% | 93.2% | 86.7% | 83.2% | 88% | 86.4% | 79.8% | 67.3% | 42.8% | 94.4% | 84.2%
14 | N#C/C(=C\c1cccc2cnccc12)N1N=NC2C=CC=CC21 (stereo unspecified) | 26.3% | 18.8% | 42.9% | 51.8% | 25.2% | 86.1% | 27.9% | 6.92% (active) | 24.2% | 42.7% | 23.8% | 41.6% | 9.28% (active) | 13.1% | 13.6% | 14.2% | 91.7% | 43.5%
15 | CCOC(=O)/C(=C\c1ccccc1Cl)P(=O)(OCC)OCC | -0.778% (active) | 7.93% (active) | 59.1% | 82.4% | 75.1% | 95.7% | 65.7% | 56.1% | 80.3% | 44% | 39.5% | 57.6% | 45.1% | 46.6% | 17.8% | 44.2% | 94.5% | 52.9%
16 | COC(=O)c1nc(-c2ccccc2)oc1S(=O)(=O)NCC(c1ccc(Cl)cc1)N1CCCCC1 (stereo unspecified) | -3.58% (active) | 20% | 57% | 90.8% | 89.3% | 95.5% | 56.5% | 57.5% | 100% | 89% | 52.1% | 55.8% | 72.1% | 36.2% | 34.7% | 78% | 117% | 80.6%
17 | CCOC(=O)c1c(Nc2nc3ccccc3s2)sc2c1CCC(=O)C2 | 0.365% (active) | 12.7% | 27.2% | 86.7% | 8.06% (active) | 99.5% | 44.7% | 49.7% | 41.1% | 87.3% | 37% | 13.5% | 82.6% | 19.4% | 39.3% | 11.4% | 104% | 47.7%
